High-throughput results (PubChem BioAssay)
POLI inh = DNA polymerase iota (human) inhibition. Q9UNA4. Pol iota fluorescent replication assay, 10 min. Potency, µM (titrated, usually from 115 µM), inactives show at the highest dose activity, negative = inhibition, most hits filed as inhibitors. 390,000 tested, 1% active
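Pol iota at 10 nM preincubated 15 min with compounds at room temperature; reaction started with fluorescent substrate, 50 nM final. Fluorescence read kinetically at 0 and 10 min; buffer-only wells as negative control.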
POLB inh = inhibitors of human DNA polymerase beta; P06746; Pol beta primer extension/strand displacement, fluorescence kinetic; Potency, µM (top dose mostly 114 µM), inactives show at the highest dose activity change, negative = inhibition, actives largely listed as inhibitors; 340,000 tested, 1.3% active; also: % is scaled to controls: 0 for no effect and ±100 for the full control effect
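Curves were derived by four-parameter Hill fits of normalized qHTS data. The kinetic fluorescent primer-extension read was taken at 0 and 10 min after 50 nM substrate, following a 15 min room-temperature preincubation of 10 nM enzyme with compounds.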
Pol eta inh-1 = inhibitors of human DNA polymerase eta. 390,000 tested, 1.2% active. Potency, µM (highest dose often 114 µM), inactives show at the highest dose activity change, negative = inhibition, usual class: inhibitors. Q9Y253. recombinant Pol eta, fluorescent DNA replication assay; also: % is scaled to controls: 0 for no effect and ±100 for the full control effect
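Pol eta at 10 nM preincubated with compounds 15 min at room temperature; reaction started with fluorescent substrate (50 nM final) and read kinetically at 0 and 10 min.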
TDP1 block = blocks human tyrosyl-DNA phosphodiesterase 1; Q9NUW8; recombinant TDP1, AlphaScreen DNA substrate cleavage; Potency, µM (doses to about 130 µM), inactives show at the top dose activity change, negative = inhibition, actives largely listed as inhibitors; 350,000 tested, 0.28% active; AID 485290; also: % is scaled to controls: 0 for no effect and ±100 for the full control effect; nearly all actives have a fitted effect of over 40% in size
Target sequence (Q9NUW8 whole entry, looked up): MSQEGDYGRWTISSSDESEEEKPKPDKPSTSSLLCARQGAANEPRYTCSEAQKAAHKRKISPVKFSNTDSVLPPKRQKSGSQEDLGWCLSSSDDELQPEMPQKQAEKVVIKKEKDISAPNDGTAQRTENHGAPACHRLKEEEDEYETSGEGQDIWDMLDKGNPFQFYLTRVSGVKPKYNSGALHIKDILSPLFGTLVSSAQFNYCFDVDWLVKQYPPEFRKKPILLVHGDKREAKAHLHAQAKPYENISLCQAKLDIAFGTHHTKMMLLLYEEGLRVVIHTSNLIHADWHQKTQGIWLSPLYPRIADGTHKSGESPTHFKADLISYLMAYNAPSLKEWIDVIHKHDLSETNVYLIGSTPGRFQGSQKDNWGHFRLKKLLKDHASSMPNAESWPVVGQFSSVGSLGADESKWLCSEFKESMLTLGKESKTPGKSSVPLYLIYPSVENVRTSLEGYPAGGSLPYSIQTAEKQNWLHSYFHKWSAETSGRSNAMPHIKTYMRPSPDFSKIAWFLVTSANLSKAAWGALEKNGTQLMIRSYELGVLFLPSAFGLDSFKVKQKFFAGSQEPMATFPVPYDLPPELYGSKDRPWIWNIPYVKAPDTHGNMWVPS
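Recombinant E. coli-expressed Tdp1 (1 nM) preincubated with compound 15 min at RT, then 5'-biotin/3'-phosphotyrosine-FITC DNA substrate (15 nM) added for 5 min. AlphaScreen beads (10 ug/ml) added, 10 min RT; tyrosine-FITC cleavage read as signal loss.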
Pol kappa inh-1 = DNA polymerase kappa (human) inhibition; Q9UBT6; AID 588579; purified Pol kappa, fluorescent DNA synthesis assay, 10 min; 400,000 tested, 0.53% active; Potency, µM (doses to about 107 µM), without a hit: at the top dose activity, negative = inhibition, actives largely listed as inhibitors; also: % is scaled to controls: 0 for no effect and ±100 for the full control effect
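Readout: fluorescence, taken kinetically at 0 and 10 min. Conditions: 10 nM Pol kappa, 15 min RT compound preincubation, 50 nM substrate final. Controls: enzyme-free buffer wells.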
FEN1 inh-1 = inhibitors of human flap endonuclease 1; Potency, µM (titrated, usually from 114 µM), inactives show top-dose activity change, negative = inhibition, hits mostly inhibitors; Recombinant FEN1 flap cleavage, fluorescence, 15 min; P39748; 390,000 tested, 0.35% active; AID 588795; also: % is scaled to controls: 0 for no effect and ±100 for the full control effect; nearly all actives have a fitted effect of over 65% in size
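Enzyme 10 nM, 15 min RT preincubation with compound; start with substrate 50 nM final; reads at 0 and 15 min; qHTS titration, four-parameter Hill fit.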
PGK validate = TbPGK inhibition, hit validation. AID 686980. shares compounds with Pol kappa inh-1. TbPGK coupled GAPDH assay, Kinase-Glo luminescence. 500 tested, 79% active. Potency, µM (top dose mostly 57.5 µM), for inactives: top-dose activity change, negative = inhibition, usual class: inhibitors; also: % is scaled to controls: 0 for no effect and ±100 for the full control effect; nearly all actives have a fitted effect of over 65% in size
Pol iota confirm = Confirm cherry-picked inhibitors of human polymerase iota; shares compounds with Pol kappa inh-1; Pol iota primer extension, TAMRA/BHQ fluorescence; Potency, µM, most hits filed as inhibitors; 1,500 tested, 77% active
Pol kappa inh-2 = confirmation of human DNA polymerase kappa inhibitors; shares compounds with Pol eta inh-1; purified Pol-kappa, fluorescent strand-displacement substrate; Potency, µM, usual class: inhibitors; 920 tested, 76% active; AID 720501
Pol eta inh-2 = confirmation of human DNA polymerase eta inhibitors | shares compounds with Pol eta inh-1 | Pol eta primer extension, TAMRA/BHQ fluorescence, 10 min | Potency, µM, hits mostly inhibitors | 2,600 tested, 64% active
FEN1 inh-2 = FEN1 inhibition, cherry-pick retest. shares compounds with FEN1 inh-1. FEN1 flap cleavage, TAMRA/BHQ2 fluorogenic DNA substrate. Potency, µM, actives largely listed as inhibitors. 880 tested, 79% active. AID 720498; also: nearly all actives have a fitted effect of over 60% in size
Active calls of the source: *; ? = inconclusive; . = no result given; [ ] = remark or other dose. Shown are actives, neighbours in structure and some others; about 2.4% of the full set was active somewhere. Calls follow the shape of the dose curve; as a rule, active = well fitted curve in the direction sought with a large enough effect; inconclusive = small, poorly fitted or top-dose-only effect, or another doubt; inactive = no such curve, though single readings can be large; an effect the other way counts as inactive or inconclusive. Potency is read from the fitted curve at half-maximal effect.

SMILES	POLI inh	POLB inh	Pol eta inh-1	TDP1 block	Pol kappa inh-1	FEN1 inh-1	Pol iota confirm	Pol eta inh-2	FEN1 inh-2	others
COc1ccc(S(=O)(=O)N2CCN(C(=O)c3cc4c(s3)CCC4)CC2)cc1	2.8µM*	.	2.2µM*	.	28µM*	45µM*	3*	7.6*	76*	Pol kappa inh-2=3*
O=C(O)CSc1cc(C(=O)c2ccccc2O)cn2c(=O)c3c4c(sc3nc12)CCCC4	?	?	?	.	45µM*	?	27*	?	48*
Cc1ccc(/C=C/c2nc3sc(C(=O)O)c(C)c3c(=O)[nH]2)cc1[N+](=O)[O-]	1%	?	40µM*	11µM*	-7%	2%	30*	?	76*
O=C(O)C1OC(Oc2cc3oc(-c4ccccc4)cc(=O)c3c(O)c2O)C(O)C(O)C1O (stereo not given)	10µM*	50µM*	-16%	5%	79µM*	50µM*	21*	.	34*
C=C(NNC(C)=O)c1ccc(O)cc1	-2%	.	.	.	-2%	-13%	.	.	.
Cc1ccc2c(CC(=O)OCc3csc(C)n3)coc2c1	-3%	7%	-1%	-2%	-10%	-14%	.	.	.
COc1ccc(NC(=O)c2cccn2-c2nnc(N3CCCCC3)s2)cc1	?	0%	-18%	3%	-2%	-16%	.	.	.
Cc1ccc(S(=O)(=O)N2CCN(c3nc(C#N)nc4ccccc34)CC2)cc1	.	.	.	-1%	.	.	.	.	.
COc1ccc(CCNC(=O)Cn2nc(C)c3c(C)n(-c4ccc(C)cc4)nc3c2=O)c(OC)c1	?	35µM*	?	.	-23%	?	67*	85*	48*	Pol kappa inh-2=27*
Cc1ccc(NC(=O)CN2C(=O)N/C(=C\c3cccn3-c3cccc(-c4nn[nH]n4)c3)C2=O)cc1	.	.	.	.	.	.	27*	76*	67*	Pol kappa inh-2=21*
O=C(O)C(c1ccccc1)N1C(=O)/C(=C\c2ccc(-c3ccc(Br)cc3)o2)SC1=S (stereo not given)	11µM*	?	?	.	?	20µM*	42*	27*	76*
CCOc1ccc(/C=C/C(=O)c2ccccc2)cc1	-3%	0%	-13%	-4%	-2%	-8%	.	.	.
COc1ccc2[nH]c(CCc3nc4c(OC)c(OC)ccc4[nH]3)nc2c1OC	60%	.	.	.	-2%	9%	.	.	.
CC(C1SC(=S)NC1=O)C1SC(=S)NC1=O (stereo not given)	.	.	5µM*	.	.	.	42*	9.5*	?	Pol kappa inh-2=17*
